In PubChem BioAssay (NCATS):
“And” between values parts separate entries of the source, which are not always exact repeats. Identical values can stand only once. Records with an inconclusive call do not appear. The source made the active and inactive calls. Unless noted, calls follow the shape of the dose curve; as a rule, active = well fitted curve in the direction sought with a large enough effect; inconclusive = small, poorly fitted or top-dose-only effect, or another doubt; inactive = no such curve, though single readings can be large; an effect the other way counts as inactive or inconclusive.

Legend:
[1] = Cell Viability - BJ (AID 421; calls by dose curve;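 also: potency is read from the fitted curve at half-maximal effect; cells exposed to compound for 40 hours at 37 °C before readout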); conditions: BJ fibroblast viability, qHTS
Method in brief: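 Luminescent ATP signal (CellTiter-Glo, 20 min at room temperature) served as the read-out of viable BJ cells after 40 hours of compound treatment. Responses were scaled between DMSO and 100 uM tamoxifen, and AC50 values were obtained by Hill modeling.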

[2] = Cell Viability - Jurkat (AID 426;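 active = dose-dependent loss of cell ATP signal giving a full or clear fitted curve, ranked by lower potency value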;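 also: potency is read from the fitted curve at half-maximal effect; cells exposed to compound for 40 hours at 37 °C before ATP read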); conditions: qHTS
Method in brief: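 Cytotoxicity taken as drop in cellular ATP (CellTiter-Glo luminescence, 20 min room temperature) after 40 hr, 37C treatment of 5000 Jurkat Clone E6-1 cells per well; concentration-response fitted with Hill equation for AC50.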

[3] = Cell Viability - HepG2 (AID 433; calls by dose curve;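 also: potency is read from the fitted curve at half-maximal effect; potency for ATP loss meaning cytotoxicity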); conditions: qHTS
Method in brief: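 Cytotoxicity read as ATP loss (CellTiter-Glo luminescence) after 40 hr compound exposure of HepG2, 1500 cells/well, 37 °C. AC50 by Hill equation; 0% set by DMSO, 100% inhibition by 100 uM tamoxifen.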

[4] = Cell Viability - MRC5 (AID 434; calls by dose curve;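 also: potency is read from the fitted curve at half-maximal effect; cells exposed to compound for 40 hours at 37 °C; potency reflects cytotoxicity seen as loss of intracellular ATP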); conditions: MRC5 lung fibroblast viability, qHTS
Method in brief: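 ATP luminescence read-out (CellTiter-Glo, 20 min RT) after 40 hr, 37 °C compound exposure of 1500 MRC5 cells/well. Data normalized to DMSO (basal) and 100 uM tamoxifen (100% inhibition); AC50 from standard Hill equation.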

[5] = Cell Viability - SK-N-SH (AID 435; calls by dose curve; also: potency is read from the fitted curve at half-maximal effect); conditions: SK-N-SH neuroblastoma cell viability qHTS
Method in brief: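 qHTS cytotoxicity: CellTiter-Glo ATP luminescence after 40 h compound exposure of human neuroblastoma SK-N-SH cells at 37 °C. AC50 derived by Hill-equation fitting, with DMSO as basal and 100 uM tamoxifen as full inhibition.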

[6] = target: Mitogen-activated protein kinase 10 (Mus musculus) (UniProt Q61831); test: JNK3 AlphaScreen Assay (AID 530; active = well fitted curve in either direction with a large enough effect, not every such curve was filed as active;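 also: kinase came from lysate of stimulated human HepG2 cells; signal reports phosphorylation of biotinylated GST-cJun 1-79 at Ser73 with 10 µM ATP; % is scaled to controls: 0 for no effect and ±100 for the full control effect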); conditions: JNK3 lysate, c-Jun phosphorylation; series mostly up to 57.1 µM
Method in brief: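 Activity was read by AlphaScreen after JNK3-containing HepG2 lysate (cytokine pre-activated) phosphorylated biotinylated GST-cJun with 10 uM ATP at room temperature. Phospho-Ser73 cJun antibody with Protein-A acceptor beads provided detection.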

[7] = Cell Viability - N2a (AID 540); conditions: N2a mouse neuroblastoma cell viability; activity change, negative = cytotoxicity: at 92.2 µM (top of the series); also: nearly all actives have a fitted effect of over 45% in size; also: potency is read from the fitted curve at half-maximal effect;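 as to activity change, negative = cytotoxicity: plate controls were DMSO alone for no effect and tamoxifen control for full effect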
Method in brief: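 CellTiter-Glo ATP luminescence, read 20 min after reagent at room temperature, reported viability following 40 h compound treatment at 37 °C. N2a mouse neuroblastoma cells seeded 1500/well; Hill equation gave AC50.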

[8] = Cell Viability - NIH 3T3 (AID 541); conditions: NIH 3T3 cell viability, qHTS; activity change, negative = cytotoxicity: at 92.2 µM (top of the series); also: nearly all actives have a fitted effect of over 25% in size; also: potency is read from the fitted curve at half-maximal effect;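 as to activity change, negative = cytotoxicity: plate controls were DMSO alone for no effect and tamoxifen positive control for full effect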
Method in brief: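 Intracellular ATP (CellTiter-Glo luminescence, 20 min at room temperature) measured after 40 hr compound exposure at 37 °C of 1000 NIH 3T3 mouse fibroblasts/well in complete medium; AC50 derived by Hill-equation modelling of qHTS concentration-response curves.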

[9] = Cell Viability - HUV-EC-C (AID 542); conditions: HUV-EC-C endothelial cell viability, qHTS; series mostly up to 92.2 µM; also: nearly all actives have a fitted effect of over 35% in size; also: potency is read from the fitted curve at half-maximal effect; as to activity change, negative = cytotoxicity: % is scaled to controls: 0 for no effect and ±100 for the full control effect
Method in brief: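 CellTiter-Glo luminescence measured ATP loss in HUV-EC-C cells (1000/well) after 40 hr compound exposure at 37 °C, in complete culture medium. Concentration-response data were Hill-fitted to give AC50.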

[10] = Cell Viability - SH-SY5Y (AID 544); conditions: SH-SY5Y neuroblastoma cell viability; series mostly up to 92.2 µM; also: nearly all actives have a fitted effect of over 55% in size; also: potency is read from the fitted curve at half-maximal effect
Method in brief: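 Cytotoxicity measured via ATP-dependent luciferase luminescence (CellTiter-Glo) following 40 h, 37 °C exposure of 1500 SH-SY5Y cells per well. Concentration-response data were fitted with the standard Hill equation to give AC50.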

[11] = Cell Viability - Renal Proximal Tubule (AID 545); conditions: renal proximal tubule cells viability; activity change, negative = cytotoxicity: at 91.7 µM (top of the series); also: nearly all actives have a fitted effect of over 40% in size; also: potency is read from the fitted curve at half-maximal effect;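 as to activity change, negative = cytotoxicity: 0% = DMSO only and -100% = 100 µM tamoxifen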
Method in brief: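 Viability taken as intracellular ATP (CellTiter-Glo luminescence) after 40 hr, 37 °C compound treatment of primary proximal tubule cells from rat kidney, 1000 cells/well; Hill-equation fits of qHTS concentration-response data gave AC50.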

[12] = Cell Viability - H-4-II-E (AID 543); conditions: H-4-II-E rat hepatoma viability; series mostly up to 92.2 µM; also: nearly all actives have a fitted effect of over 35% in size; also: potency is read from the fitted curve at half-maximal effect
Method in brief: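 CellTiter-Glo luminescence (intracellular ATP) measured after 40 h compound exposure at 37 °C in H-4-II-E rat hepatoma cells seeded at 1500/well. Values are AC50s fitted with the standard Hill equation.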

[13] = Cell Viability - Hek293 (AID 427;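 active = compounds whose dose-response curve shows a full or clear partial loss of cell viability, called from curve shape rather than a numeric limit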;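 also: potency is read from the fitted curve at half-maximal effect; cells exposed to compound for 40 hours at 37 °C before reading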); conditions: qHTS
Method in brief: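 Luminescent ATP read-out (CellTiter-Glo, 20 min RT) after 40 hr compound exposure at 37 °C in complete medium. Signal normalized to DMSO (basal) and 100 uM tamoxifen (100% inhibition); concentration-response fitted with the standard Hill equation to give AC50.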

[14] = target: Glucocorticoid receptor (Homo sapiens) (UniProt P04150); test: GR-GFP Redistribution (AID 450;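 active = compounds whose dose series gives a full or clear partial fitted curve of increased nuclear translocation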; also: potency is read from the fitted curve at half-maximal effect); conditions: U2OS GR-GFP nuclear translocation, laser cytometry, 2 h
[15] = target: Glucocorticoid receptor (Homo sapiens) (UniProt P04150); test: GR-EFC Redistribution (AID 451; calls by dose curve; also: potency is read from the fitted curve at half-maximal effect); conditions: CHO-K1 GR-EFC translocation, beta-gal luminescence, 2 h
Method in brief: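 CHO-K1 cells expressing nuclear EA and GR-ED fragments of b-gal; compounds titrated up to 46 uM final, 2 h at 37 C. GR nuclear translocation read as complemented b-gal luminescence after 1 h RT detection.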

Chain of Glucocorticoid receptor (Homo sapiens) (P04150 whole entry, looked up, the tested form may be a part): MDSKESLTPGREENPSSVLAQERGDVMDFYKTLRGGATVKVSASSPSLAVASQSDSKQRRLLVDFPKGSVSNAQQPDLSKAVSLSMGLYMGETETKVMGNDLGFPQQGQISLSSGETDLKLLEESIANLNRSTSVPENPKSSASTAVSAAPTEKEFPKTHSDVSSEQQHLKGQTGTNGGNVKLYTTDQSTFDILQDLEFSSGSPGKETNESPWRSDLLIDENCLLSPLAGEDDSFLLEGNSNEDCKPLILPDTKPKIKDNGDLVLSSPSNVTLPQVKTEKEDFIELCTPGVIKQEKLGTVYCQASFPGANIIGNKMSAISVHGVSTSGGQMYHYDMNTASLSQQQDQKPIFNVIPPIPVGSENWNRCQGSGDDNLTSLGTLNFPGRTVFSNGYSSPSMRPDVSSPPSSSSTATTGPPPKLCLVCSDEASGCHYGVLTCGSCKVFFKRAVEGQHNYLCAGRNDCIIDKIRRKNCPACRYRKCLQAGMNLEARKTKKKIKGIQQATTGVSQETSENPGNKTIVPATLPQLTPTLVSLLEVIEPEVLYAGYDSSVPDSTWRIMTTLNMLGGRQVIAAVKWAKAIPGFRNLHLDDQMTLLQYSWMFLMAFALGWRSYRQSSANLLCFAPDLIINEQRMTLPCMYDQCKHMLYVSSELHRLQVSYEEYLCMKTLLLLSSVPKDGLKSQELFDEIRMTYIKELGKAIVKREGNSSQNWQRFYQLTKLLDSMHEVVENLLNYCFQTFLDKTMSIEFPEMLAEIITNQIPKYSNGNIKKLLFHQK

C[C@]12CCC(=O)C[C@@H]1CC[C@@H]1[C@@H]2CC[C@]2(C)[C@@H](O)CC[C@@H]12
inactive: Potency [1] > 92 µM | Potency [2] > 92 µM | Potency [3] > 92 µM | Potency [4] > 92 µM | Potency [5] > 92 µM | outcome [6] | Potency [7] | Potency [8] | Potency [9] | Potency [10] | Potency [11]

CC(C)Nc1ccc(Nc2ccccc2)cc1
active: Potency [2] 22.8 µM | Potency [5] 40.5 µM | activity change, negative = cytotoxicity [7] -116% | activity change, negative = cytotoxicity [8] -150% | Potency [9] 12.6 µM | Potency [12] 25.1 µM | Potency [10] 10 µM

O=[N+]([O-])c1ccccc1
inactive: Potency [1] > 92 µM | Potency [2] > 92 µM | Potency [13] > 92 µM | Potency [3] > 92 µM | Potency [4] > 92 µM | Potency [5] > 92 µM | outcome [6] | Potency [7] | Potency [8] | Potency [9] | Potency [12] | Potency [10] | Potency [11]

C[C@H]1CC[C@@H]2[C@@H](C)[C@H]3[C@H](C[C@H]4[C@@H]5CC=C6CC(O[C@@H]7O[C@H](CO)[C@H](O)[C@H](O[C@@H]8O[C@H](CO)[C@@H](O)[C@H](O)[C@H]8O)[C@H]7O[C@H]7O[C@@H](C)[C@H](O)[C@@H](O)[C@H]7O)CC[C@]6(C)[C@H]5CC[C@]34C)N2C1 (stereo partly specified)
active: Potency [1] 35 µM | Potency [2] 32.5 µM | Potency [13] 39.3 µM | Potency [3] 23.7 µM | Potency [4] 45 µM | Potency [5] 24.8 µM | Potency [7] 31.6 µM | Potency [8] 31.6 µM | Potency [9] 31.6 µM | Potency [12] 31.6 µM | Potency [10] 31.6 µM | activity change, negative = cytotoxicity [11] -101%

O=C(O)C(Cl)(Cl)Cl
inactive: Potency [1] > 92 µM | Potency [2] > 92 µM | Potency [13] > 92 µM | Potency [3] > 92 µM | Potency [4] > 92 µM | Potency [5] > 92 µM | outcome [6] | Potency [7] | Potency [8] | Potency [9] | Potency [12] | Potency [10] | Potency [11]

N[C@@H](Cn1oc(=O)[nH]c1=O)C(=O)O
inactive: Potency [14] > 46 µM | Potency [15] > 46 µM

O=C1CCO1
inactive: Potency [1] > 92 µM | Potency [2] > 92 µM | Potency [13] > 92 µM | Potency [3] > 92 µM | Potency [4] > 92 µM | Potency [5] > 92 µM | Potency [7] | Potency [8] | Potency [9] | Potency [12] | Potency [10] | Potency [11]

O=CC=O
inactive: Potency [1] > 92 µM | Potency [2] > 92 µM | Potency [13] > 92 µM | Potency [3] > 92 µM | Potency [4] > 92 µM | Potency [5] > 92 µM | Potency [7] | Potency [9] | Potency [12] | Potency [11]
active: Potency [8] 12.6 µM

CCOC(=O)c1ccccc1C(=O)OCC
inactive: Potency [1] > 92 µM | Potency [2] > 92 µM | Potency [13] > 92 µM | Potency [3] > 92 µM | Potency [4] > 92 µM | Potency [5] > 92 µM | Potency [7] | Potency [8] | Potency [9] | Potency [12] | Potency [10] | Potency [11]

Oc1cc(Cl)c(Cl)cc1Cl
active: Potency [7] 25.1 µM
inactive: Potency [1] > 92 µM | Potency [13] > 92 µM | Potency [3] > 92 µM | Potency [4] > 92 µM | outcome [6] | Potency [8] | Potency [9] | Potency [12] | Potency [10] | Potency [11]

C[C@H]1CCC[C@H](O)CCCCCc2cc(O)cc(O)c2C(=O)O1
inactive: Potency [1] > 92 µM | Potency [2] > 92 µM | Potency [3] > 92 µM | Potency [4] > 92 µM | Potency [7] | Potency [9] | Potency [12] | Potency [11]
active: activity change, negative = cytotoxicity [8] -108%

[O]=[Cr](=[O])([OH])[O][Cr](=[O])(=[O])[OH]
active: Potency [1] 19.5 µM and 13.4 µM and 4.66 µM | Potency [2] 1.88 µM and 3.05 µM and 549 nM | Potency [13] 30.9 µM and 31.8 µM and 19.2 µM | Potency [3] 12.2 µM and 14.7 µM and 7.52 µM | Potency [4] 4.16 µM and 11.5 µM and 9.77 µM | Potency [5] 19.2 µM and 17.1 µM and 3.88 µM | Potency [7] 39.8 µM and 25.1 µM | activity change, negative = cytotoxicity [7] -124% | Potency [8] 15.8 µM | activity change, negative = cytotoxicity [8] -141% and -151% | Potency [9] 3.98 µM and 20 µM and 5.01 µM | Potency [10] 316 nM and 15.8 µM and 3.98 µM | Potency [11] 2.51 µM and 7.94 µM and 501 nM
